{"source": "PubChem BioAssay (NCATS)", "note": "Records with an inconclusive call do not appear. The source made the active and inactive calls. Calls come from the whole dose curve; as a rule, active = well fitted cell-killing curve with a large enough effect; inconclusive = small, poorly fitted or top-dose-only effect, or effect the other way; inactive = no such curve, though single readings can be large or run the other way. Potency is the fitted concentration of half-maximal effect."}
{"assay": "Quantitative High-Throughput drug screen in 47 multiple myeloma cell lines against the NCATS MIPE library collection: KMS28PE_JCRB cell viability assay (AID 1918983); note: nearly all actives have a fitted effect of over 35% in size", "details": "KMS28PE multiple myeloma viability, CellTiter-Glo ATP, 48 h; series mostly up to 45.8 µM; viability, % of DMSO control: at the top concentration", "description": "PI: Beverly A. Mock Ph.D.\nLaboratory of Cancer Biology and Genetics,\nCenter for Cancer Research, National Cancer Institute,\nNational Institute of Health, Bethesda, Maryland\nDrug resistance and disease progression are common in multiple myeloma (MM) patients, underscoring the need for new therapeutic combinations. […] We hypothesized that effective combinations would reduce MYC expression and enhance p16 activity. […] These preclinical data identify potentially useful drug combinations for evaluation in drug-resistant MM and reveal potential mechanisms of combined drug sensitivity.\nDescribed herein is the primary MIPE qHTS used to cherrypick compounds. Validated compounds were then further tested for potential synergistic activiy.\n[1] Peat TJ, Gaikwad SM, Dubois W, Gyabaah-Kessie N, Zhang S, Gorjifard S, Phyo Z, Andres M, Hughitt VK, Simpson RM, Miller MA, Girvin AT, Taylor A, Williams D, D'Antonio N, Zhang Y, Rajagopalan A, Flietner E, Wilson K, Zhang X, Shinn P, Klumpp-Thomas C, McKnight C, Itkin Z, Chen L, Kazandijian D, Zhang J, Michalowski AM, Simmons JK, Keats J, Thomas CJ, Mock BA. Drug combinations identified by high-throughput screening promote cell cycle transition and upregulate Smad pathways in myeloma. Cancer Lett. 2023 Aug 1;568:216284. doi: 10.1016/j.canlet.2023.216284. Epub 2023 Jun 24. PMID: 37356470; PMCID: PMC10408729.\nSEQUENCE No. (e.g., 1, 2, 3, etc.); […] (e.g., Cells, Incubation, Reagent, etc.); VALUE and DESCRIPTION.\n1; Cells; 5 uL; white, solid bottom 1536-well Greiner assay plate.\n2; Compounds; 23 nL; Kalypsis pin tool (Wako USA) equipped with a 1536-well pin head to transfer to the assay plates.\n3; Incubation; 48 hours; 37C incubation.\n4; Reagent;5uL; CellTiter Glo (Promega).\n5; Detector; 425V; Luminescence; Viewlux PerkinElmer.\nNOTES (numbers refer to Sequence numbers above)\n1. The cell-based screening methods employed in this study were like those previously published. Briefly, the corresponding myeloma cell lines were screened in 1,536-well plates with 500 cells, 5-uL per well for inhibition of cell viability (assessed by measuring ATP levels with CellTiterGlo).\n2. NCATS MIPE 4.0 library of approved and investigational drugs were added using the Kalypsis pin tool. Wells treated with DMSO only for 100% viability and media only for 0% viability were used as controls.\n3. The assay plates were covered and incubated for 48 hours in a 37C, 5% CO2 incubator with controlled humidity.\n4. After 48 hours, CellTilter-GloTM luminescent substrate mix (Promega) reagent was added to the assay plate and plates we incubated for 5 min at room temperature.\n5. Signal was measured as median relative luminescence units on a ViewLux (PerkinElmer) multiplate reader.\n[1] Heske CM, Davis MI, Baumgart JT, Wilson K, Gormally MV, Chen L, Zhang X, Ceribelli M, Duveau DY, Guha R, Ferrer M, Arnaldez FI, Ji J, Tran HL, Zhang Y, Mendoza A, Helman LJ, Thomas CJ. Matrix Screen Identifies Synergistic Combination of PARP Inhibitors and Nicotinamide Phosphoribosyltransferase (NAMPT) Inhibitors in Ewing Sarcoma. Clin Cancer Res. 2017 Dec 1;23(23):7301-7311. doi: 10.1158/1078-0432.CCR-17-1121. Epub 2017 Sep 12. PMID: 28899971; PMCID: PMC6636827."}
{"smiles": "CN(C)CCC=C1c2ccccc2COc2ccc(CC(=O)O)cc21", "viability, % of DMSO control": "121% (inactive)"}
{"smiles": "CC(C)n1cnc2c(NCCCCCCNC(=O)OC(C)(C)C)nc(NCCO)nc21", "Potency": "18.7 µM (active)"}
{"smiles": "O=c1cc(CN2CCOCC2)occ1OCCCCCSc1ccnc2cc(C(F)(F)F)ccc12", "Potency": "2.64 µM (active)"}
{"smiles": "C=C1C(=O)OC2C=C(C)CCC=C(C)CCC12", "note": "(stereo not given)", "Potency": "23.5 µM (active)"}
{"smiles": "Cc1c(O)cccc1C(=O)N[C@@H](CSc1ccccc1)[C@H](O)CN1C[C@H]2CCCC[C@@H]2C[C@@H]1C(=O)NC(C)(C)C", "Potency": "20.9 µM (active)"}
{"smiles": "CO[C@H]1C[C@@H]2CC[C@@H](C)[C@@](O)(O2)C(=O)C(=O)N2CCCC[C@@H]2C(=O)O[C@H]([C@H](C)C[C@@H]2CC[C@H](OP(C)(C)=O)[C@H](OC)C2)CC(=O)[C@H](C)C=C(C)[C@@H](O)[C@@H](OC)C(=O)[C@H](C)C[C@H](C)C=CC=CC=C1C", "viability, % of DMSO control": "87.9% (inactive)"}
{"smiles": "O=C1NC(=O)C(=Cc2ccc3c(c2)OC(F)(F)O3)S1", "viability, % of DMSO control": "134% (inactive)"}
{"smiles": "COc1ccc(-c2coc3cc(O)cc(O)c3c2=O)cc1", "viability, % of DMSO control": "161% (inactive)"}
{"smiles": "COc1ccc2cc(-c3nc(-c4ccc(S(C)=O)cc4)[nH]c3-c3ccncc3)ccc2c1", "note": "(stereo not given)", "viability, % of DMSO control": "131% (inactive)"}
{"smiles": "Nc1ncnc2c1nc(Cl)n2[C@@H]1O[C@H](CO)[C@@H](O)[C@@H]1O", "Potency": "18.7 µM (active)"}
{"smiles": "COc1cc2ncnc(-n3nc(-c4ccccn4)nc3N)c2cc1OC", "Potency": "11.8 µM (active)"}
{"smiles": "CCC(=O)NC[C@H](Cc1ccc(OCCc2nc(-c3ccccc3)oc2C)cc1)NC(C)=CC(=O)c1ccc(C(F)(F)F)cc1", "Potency": "23.5 µM (active)"}
{"smiles": "COc1cc(Nc2ncc(F)c(Nc3ccc4c(n3)NC(=O)C(C)(C)O4)n2)cc(OC)c1OC", "Potency": "0.833 µM (active)"}
{"smiles": "O=C(O)CCC1CCC(c2cc(F)ccc2F)(S(=O)(=O)c2ccc(Cl)cc2)CC1", "note": "(stereo not given)", "viability, % of DMSO control": "148% (inactive)"}
{"smiles": "Cc1ccc(F)c(NC(=O)Nc2ccc(-c3cccc4[nH]nc(N)c34)cc2)c1", "Potency": "26.4 µM (active)"}
{"smiles": "CC(=O)Nc1ccc([C@H](C)C(=O)Nc2ncc(C(C)C)s2)cc1", "Potency": "7.43 µM (active)"}
{"smiles": "COc1ccc(C2CC(c3ccccc3)=NN2c2ccc(S(N)(=O)=O)cc2)cc1", "note": "(stereo not given)", "viability, % of DMSO control": "157% (inactive)"}
{"smiles": "CC(C)n1nc(-c2ccc3oc(N)nc3c2)c2c(N)ncnc21", "Potency": "0.0023 µM (active)"}
{"smiles": "CCOc1ccc(Nc2nc(-c3c(C)nc4ccccn34)cs2)cc1", "Potency": "0.0059 µM (active)"}
{"smiles": "CC=C(C)C(=O)O[C@H]1C(C)=C[C@]23C(=O)[C@@H](C=C(CO)[C@@H](O)[C@]12O)[C@H]1[C@@H](C[C@H]3C)C1(C)C", "Potency": "0.0372 µM (active)"}
{"smiles": "O=C(Nc1cccc(Br)c1)c1cccc(S(=O)(=O)N2CCCCCC2)c1", "Potency": "23.5 µM (active)"}
{"smiles": "CC1(C)Cc2c(sc(NC(=S)NC(=O)c3ccccc3)c2C(=O)O)CO1", "viability, % of DMSO control": "163% (inactive)"}
{"smiles": "Cc1cc(OCCCc2c(C(=O)O)n(Cc3cccnc3)c3c(-c4c(COc5ccc(N6CCN([S+](C)(=O)[O-])CC6)cc5)nn(C)c4C)cccc23)cc(C)c1Cl", "Potency": "23.5 µM (active)"}
{"smiles": "O=C(O)C(O)Cc1ccc(O)c(O)c1", "note": "(stereo not given)", "Potency": "23.5 µM (active)"}
{"smiles": "COc1ccc(Cc2ccc(NC(N)=O)cc2)cc1-c1cccc(Cl)c1", "viability, % of DMSO control": "105% (inactive)"}
{"smiles": "O=C1c2c(O)cc(O)cc2O[C@H](c2cc(O)c(O)c(O)c2)[C@H]1O", "Potency": "20.9 µM (active)"}
{"smiles": "CC(C)(C)COc1ccc(-n2cc(C(=O)O)cn2)cc1C#N", "viability, % of DMSO control": "122% (inactive)"}
{"smiles": "Cc1c(NC(=O)c2ccc(C(C)(C)C)cc2)cccc1-c1cn(C)c(=O)c(Nc2ccc(C(=O)N3CCOCC3)cc2)n1", "Potency": "23.5 µM (active)"}
{"smiles": "c1ccc2c(Cc3c[nH]c4ccccc34)c[nH]c2c1", "Potency": "26.4 µM (active)"}
{"smiles": "CNC(=O)c1ccc2cc(C3(O)CCn4cncc43)ccc2c1", "note": "(stereo not given)", "viability, % of DMSO control": "120% (inactive)"}
{"smiles": "CCCCCNC(=O)N1CCC(CN(Cc2ccc(Cl)cc2)Cc2ccc([N+](=O)[O-])s2)C1", "note": "(stereo not given)", "Potency": "20.9 µM (active)"}
{"smiles": "c1cc(-c2sc(-c3ccncc3)c(-c3ccncc3)c2-c2ccncc2)ccn1", "viability, % of DMSO control": "144% (inactive)"}
{"smiles": "COCCOC(=O)C1=C(C)NC2=C(C(=O)CC(c3ccccc3OC)C2)C1c1cccc(O)c1", "note": "(stereo not given)", "Potency": "5.9 µM (active)"}
{"smiles": "CC(C)OC(=O)CCCC=CC[C@@H]1[C@H](C=C[C@@H](O)COc2cccc(C(F)(F)F)c2)[C@H](O)C[C@@H]1O", "Potency": "20.9 µM (active)"}
{"smiles": "Cc1ccn(-c2ccc(-c3ncco3)cc2)c(=O)c1-c1ccc2nc(N)ncc2c1", "viability, % of DMSO control": "133% (inactive)"}
{"smiles": "COc1ccc2cccc(CCNC(C)=O)c2c1", "viability, % of DMSO control": "110% (inactive)"}
{"smiles": "NS(=O)(=O)c1cccc2c1C(=O)c1cccc(O)c1C2=O", "Potency": "1.18 µM (active)"}
{"smiles": "CO[C@H]1C=CC=C(C)C(=O)NC2=CC(=O)C(NCCN(C)C)=C(C[C@@H](C)C[C@H](OC)[C@@H](O)[C@@H](C)C=C(C)[C@@H]1OC(N)=O)C2=O", "Potency": "0.0166 µM (active)"}
{"smiles": "N#Cc1ccc(NC(=O)Nc2ccccc2Br)c2n[nH]nc12", "viability, % of DMSO control": "120% (inactive)"}
{"smiles": "CC(C)(C)NC(=O)Nc1cccc(Nc2ncc(F)c(NC(C)(C)CO)n2)c1", "viability, % of DMSO control": "156% (inactive)"}
